CHRM1 agonist = agonists of human M1 muscarinic receptor. P11229. CHO-K1 hM1, Fluo-8 calcium fluorescence, agonist mode; 0% DMSO, 100% acetylcholine EC100. activation, % at 3 µM. actives 0.33% (n = 360,000). AID 588814;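 active means activation above the run's mean compound activation plus 3 SD, cut at about 16% in these data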;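 further: peak over basal fluorescence ratio within a 140 s kinetic read after compound addition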
Target sequence (P11229 whole entry, looked up): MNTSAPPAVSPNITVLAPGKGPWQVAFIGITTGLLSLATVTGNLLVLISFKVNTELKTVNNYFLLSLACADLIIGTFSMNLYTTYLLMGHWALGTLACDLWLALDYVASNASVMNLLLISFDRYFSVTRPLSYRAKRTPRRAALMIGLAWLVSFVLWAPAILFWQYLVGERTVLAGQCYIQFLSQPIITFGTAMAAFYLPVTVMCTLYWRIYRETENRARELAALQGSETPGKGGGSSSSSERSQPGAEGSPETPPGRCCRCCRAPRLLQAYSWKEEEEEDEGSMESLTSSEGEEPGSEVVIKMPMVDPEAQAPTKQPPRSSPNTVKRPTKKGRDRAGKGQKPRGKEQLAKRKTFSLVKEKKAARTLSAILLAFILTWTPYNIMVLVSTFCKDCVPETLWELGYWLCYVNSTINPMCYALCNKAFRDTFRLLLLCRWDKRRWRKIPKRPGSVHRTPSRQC
M1 PAM = human CHRM1 positive allosteric modulation. P11229. CHO-K1 hM1, Fluo-8 calcium fluorescence, ACh EC20; 0% = ACh EC20, 100% = maximal ACh. activation, % at 3 µM. actives 0.088% (n = 360,000); in the data active means activation above about 19%, passing the limit was not always enough
CHO-K1 Ca PAM = M1 PAM counterscreen hit in parental CHO-K1 cells; activation, % at 3 µM; actives 0.02% (n = 360,000); ATP EC20, Fluo-8 calcium fluorescence; 0% at ATP EC20, 100% at ATP max;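 active means activation above the run cutoff, the mean activation of all test compounds plus 3 SD, cut at about 40% in these data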;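 further: peak over basal fluorescence ratio in a 140 s read after ATP addition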
CHRM1 antagonist = human CHRM1 antagonism; inhibition, % at 3 µM; actives 1.3% (n = 360,000); CHO-K1 hM1, Fluo-8 calcium fluorescence, ACh EC80 antagonist; P11229; AID 588852;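 active means percent inhibition above its own plate's cutoff, namely the mean of that plate's compound wells plus 3 SD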;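 further: peak over basal fluorescence ratio during 140 s after agonist addition; 0% = ACh EC80 plus DMSO and 100% = DMSO alone without agonist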
CHO-K1 Ca ag = nonselective activator or artifact in parental CHO-K1 cells; activation, % at 3 µM; actives 0.48% (n = 360,000); AID 602248; Fluo-8 calcium fluorescence; scaled to maximal ATP response, vehicle zero; in the data active means activation above about 15%;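 further: untransfected CHO-K1 host cells lacking M1 receptor as counterscreen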
CHO-K1 Ca antag = counter-screen for M1 antagonists: effect in parental CHO-K1 cells. inhibition, % at 3 µM. ATP-induced calcium, Fluo-8 fluorescence. actives 0.6% (n = 360,000);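 active means inhibition above a per-plate cutoff, the plate's mean sample inhibition plus 3 SD, cut at about 24% in these data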;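 further: 0% = DMSO plus EC80 ATP and 100% = DMSO alone without ATP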
* hit, by the source's call; . = no result given. Most compounds without a hit are left out; they make up all but 2.3% or so of the library.

SMILES	CHRM1 agonist	M1 PAM	CHO-K1 Ca PAM	CHRM1 antagonist	CHO-K1 Ca ag	CHO-K1 Ca antag
COCCCNc1nc(N)c([N+](=O)[O-])c(NCc2ccccc2)n1	2	-3	9	3	4	-19
COc1ccc(Oc2c(OC)cc(NCc3ccc(CN)cc3)c3ncccc23)cc1	-4	-4	15	8	2	-5
O=C(Nc1cc(S(=O)(=O)N2CCOCC2)ccc1Cl)C1CCC1	-2	-8	-24	27*	0	7
O=c1[nH]c2cc(Cl)c(Br)cc2o1	4	3	15	-7	16*	-3
CCOC1=C2CN(S(=O)(=O)c3ccc(C)cc3)[C@H](c3ccccc3)C[C@@H]2N(S(=O)(=O)c2ccc(Br)cc2)[C@H](c2ccccc2)C1	9	18	9	-10	0	6
O=C1NC[C@@H](CCCCN2CCN(CCc3ccc(O)cc3)C(=O)C2=O)N(CCC2CCCCC2)C1=O	.	.	12	.	1	-17
NC(=O)CC(NC(=O)c1cccc(Br)c1)c1ccc(NC2CCN(Cc3ccccc3)CC2)c([N+](=O)[O-])c1 (stereo not given)	-11	-26	11	46*	1	-14
CCOc1ccc(N2CC(O)(c3cccs3)[N+]3=C2CCCC3)cc1 (stereo not given)	-4	-11	17	41*	1	-7
COCCNC(=O)CN1C(=O)COc2ccc(S(=O)(=O)N3CC(C)CC(C)C3)cc21 (stereo not given)	-8	13	18	-18	0	-4
OC1c2cc(Br)ccc2N=C2CCCN21 (stereo not given)	-7	9	0	-4	0	-5
COc1ccc(N2CCN(C(=O)c3ccc(C)c(Cl)c3)CC2)cc1	-4	7	-3	4	0	29*
Cc1ccc2nc(SCc3nc4c(cnn4-c4ccccc4)c(=O)[nH]3)[nH]c2c1	12	-6	0	26	11	27*
COc1ccc2cc(C(N)=O)c(=Nc3ccccc3)oc2c1	-7	12	21	-7	0	-3
CCc1ccc(-c2cc(C)no2)cc1S(=O)(=O)NCCc1ccc(OC)c(OC)c1	-3	1	17	-5	5	-19
COCCCNC(=S)Nc1cc(C)c(C)cc1C	-8	-23	26	62*	1	-11
CNc1cc(-c2ccc(CC#N)cc2)ncn1	4	1	13	-17	0	-6
CCCCn1nnnc1C(c1ccc(OC)cc1)N1CCN(C/C=C/c2ccccc2)CC1 (stereo not given)	-7	-26	11	55*	2	-25
CCOC(=O)c1cc(C#N)c(SC)nc1C	-3	9	21	-13	1	-14
Cc1ccc(/C=C2\CCC3=C2OC(N)=C(C#N)C3c2ccc(C)cc2)cc1 (stereo not given)	27*	-12	-12	50*	16*	35*
O=c1c2ccccc2nc(/C=C/c2ccc([N+](=O)[O-])cc2)n1CCCO	-5	2	22	5	3	-3
Cc1cccc(CN2CCN(Cc3cccc(-n4cccn4)c3)CC2CCO)n1 (stereo not given)	-13	3	1	-4	0	-1
C=CCc1cc(Cl)ccc1OCCCNC(C)C	-12	-9	21	13	2	-2
COc1ccc(-c2n[nH]c(C)c2-c2ccc(Cl)cc2)c(O)c1OC	0	-10	3	35*	5	27*
C[C@H](c1ccccc1)N1C[C@H](COCc2ccccc2)Oc2cc(N3CC[C@@H](O)C3)ccc2S1(=O)=O	.	.	-9	.	1	-2
Cc1cc(C(=O)NCC(=O)OCC(=O)NCCc2ccccc2)ccc1[N+](=O)[O-]	-1	3	-18	6	-1	53*
SMILES	CHRM1 agonist	M1 PAM	CHO-K1 Ca PAM	CHRM1 antagonist	CHO-K1 Ca ag	CHO-K1 Ca antag
COc1ccc(-n2c(-c3cccc(OC)c3)nc(=S)c3c2CCCC3)cc1	-15	-35	9	60*	1	-11
C/C(=N\N1CCN(c2ccccc2)CC1)c1ccccc1O	-3	1	12	3	1	-4
Cc1cc(C(=O)NCCCN2CCN(C3CCCCC3)CC2)n(-c2ccccc2)n1	36*	0	8	7	-1	13
O=C(c1ccncc1)N1CCN(C2CCC(c3ccccc3)CC2)CC1 (stereo not given)	0	-2	4	11	2	-11
O=C(Nc1ccnn1C1CCN(Cc2ccn[nH]2)CC1)c1ccccc1	-4	12	-4	-21	1	-3
Cc1c(Cl)cccc1NC(=S)N1CCN(Cc2ccccc2)CC1	19*	6	18	-7	1	-10
COc1ccc(NC(=O)CN2CCN(c3nc(-c4ccc(F)cc4)cs3)CC2)c(OC)c1	-5	8	53*	-7	0	-26
O=C(COC(=O)C1=COCCO1)NC1CCCCCCC1	-8	13	19	-4	1	-13
O=C(Nc1cccc(Br)c1)Oc1cccc2cccnc12	0	-23	-8	43*	7	22
O=C(NCCn1cc(SCc2ccccc2F)c2ccccc21)c1c(F)cccc1F	-5	-20	30	32*	4	-3
CCOC(=O)C1CCCC12Nc1cccc3cccc(c13)N2 (stereo not given)	-6	2	27	-7	1	-14
CCOc1ccc(C2/C(=C(\O)c3ccc4c(c3)OCCO4)C(=O)C(=O)N2CCN2CCOCC2)cc1OC (stereo not given)	-2	0	-9	2	1	6
O=C(CSc1nc2ccccc2o1)Nc1nccs1	-3	10	-9	-11	1	3
CCn1c(Cc2ccccc2)n[nH]c1=S	-5	5	20	-11	1	-23
O=C(CSCc1c(F)cccc1Cl)NNC(=S)NC1CCCCC1	0	5	0	-7	3	-1
CSc1nc(N)nc(SCC(=O)Nc2cccc(F)c2)c1C#N	1	-10	-1	24*	11	13
Cc1n[nH]c(=O)c2c(NC(=O)COC(=O)Cc3ccc(Cl)cc3Cl)oc(C)c12	-2	3	-3	-1	0	-6
